What all share (assay): DAPPL (digital affinity profiling via proximity ligation, sequencing); 10 mM Tris-HCl pH 7.5, 50 mM NaCl, 1 mM DTT, 4% glycerol, room temperature, 30 min; GST-TFs on glutathione beads, 16-mer random dsDNA library, 0.1% formaldehyde crosslink after washing; high values mean tight binding
In one assay the target is T1, FEV (Homo sapiens, UniProt Q99581 1-238).
T1 sequence: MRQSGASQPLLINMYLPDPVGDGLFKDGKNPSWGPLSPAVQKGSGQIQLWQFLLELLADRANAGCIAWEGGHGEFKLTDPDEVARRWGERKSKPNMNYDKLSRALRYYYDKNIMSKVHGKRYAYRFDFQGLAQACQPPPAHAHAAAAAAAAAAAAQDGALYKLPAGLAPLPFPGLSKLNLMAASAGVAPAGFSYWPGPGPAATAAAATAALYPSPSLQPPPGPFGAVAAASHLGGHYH
The following applies: protein: recombinant; tags: N-terminal GST; dsDNA, one strand shown. The method in brief: (§1)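 Human transcription factors fused to GST were expressed in yeast, captured on glutathione beads, given DNA barcodes and pooled with a GST-only negative control. Pools were incubated with 200 nmole of a 16-mer random double-stranded DNA library in Tris/NaCl/DTT/glycerol buffer at room temperature for 30 min. They were then washed, crosslinked with 0.1% formaldehyde, proximity-ligated (BsaI/T4 ligase, 1 h, 37 °C), PCR-amplified and sequenced on an Illumina NextSeq500. Binding signal is each 6-mer's read frequency for a factor divided by its frequency for the GST control.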

The next assay has as its target ETV5 (Homo sapiens, UniProt P41161 1-510). The following applies: protein: recombinant; tags: N-terminal GST; dsDNA, one strand shown. The method in brief: as §1
Another assay deals with HSF1 (Homo sapiens, UniProt Q00613 1-529). Conditions: protein: recombinant; tags: N-terminal GST; chain copies: 3; dsDNA, one strand shown. The method in brief: as §1
HSF1, sequence (Q00613 whole entry): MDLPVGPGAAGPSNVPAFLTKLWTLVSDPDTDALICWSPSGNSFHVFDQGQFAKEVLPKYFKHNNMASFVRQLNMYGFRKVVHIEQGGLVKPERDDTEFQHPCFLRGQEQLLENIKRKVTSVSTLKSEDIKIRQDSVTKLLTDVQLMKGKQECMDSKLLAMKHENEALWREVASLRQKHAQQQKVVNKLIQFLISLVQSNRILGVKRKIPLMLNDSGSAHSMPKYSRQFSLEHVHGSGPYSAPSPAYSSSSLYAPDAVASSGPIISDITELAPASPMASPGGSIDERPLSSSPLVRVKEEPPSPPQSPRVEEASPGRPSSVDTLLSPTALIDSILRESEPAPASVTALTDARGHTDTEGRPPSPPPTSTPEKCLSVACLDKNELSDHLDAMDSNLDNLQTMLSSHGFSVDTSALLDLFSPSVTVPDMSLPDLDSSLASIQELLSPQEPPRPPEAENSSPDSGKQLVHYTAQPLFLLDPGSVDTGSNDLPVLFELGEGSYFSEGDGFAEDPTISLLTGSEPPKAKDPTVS
The target in another assay is T2, SPIC (Homo sapiens, UniProt Q8N5J4 1-248).
T2 sequence: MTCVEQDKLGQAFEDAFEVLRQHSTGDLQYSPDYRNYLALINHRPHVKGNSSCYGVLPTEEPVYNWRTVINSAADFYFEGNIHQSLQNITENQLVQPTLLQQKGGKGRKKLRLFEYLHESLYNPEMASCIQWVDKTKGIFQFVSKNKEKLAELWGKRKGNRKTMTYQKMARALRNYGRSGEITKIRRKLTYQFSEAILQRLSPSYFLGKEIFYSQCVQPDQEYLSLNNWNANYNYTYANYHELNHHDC
Conditions: protein: recombinant; tags: N-terminal GST; dsDNA, one strand shown. The method in brief: as §1

For another assay, the target named is ELF4 (Homo sapiens, UniProt Q99607 1-663). Conditions: protein: recombinant; tags: N-terminal GST; dsDNA, one strand shown. The method in brief: as §1
ELF4, sequence (Q99607 whole entry): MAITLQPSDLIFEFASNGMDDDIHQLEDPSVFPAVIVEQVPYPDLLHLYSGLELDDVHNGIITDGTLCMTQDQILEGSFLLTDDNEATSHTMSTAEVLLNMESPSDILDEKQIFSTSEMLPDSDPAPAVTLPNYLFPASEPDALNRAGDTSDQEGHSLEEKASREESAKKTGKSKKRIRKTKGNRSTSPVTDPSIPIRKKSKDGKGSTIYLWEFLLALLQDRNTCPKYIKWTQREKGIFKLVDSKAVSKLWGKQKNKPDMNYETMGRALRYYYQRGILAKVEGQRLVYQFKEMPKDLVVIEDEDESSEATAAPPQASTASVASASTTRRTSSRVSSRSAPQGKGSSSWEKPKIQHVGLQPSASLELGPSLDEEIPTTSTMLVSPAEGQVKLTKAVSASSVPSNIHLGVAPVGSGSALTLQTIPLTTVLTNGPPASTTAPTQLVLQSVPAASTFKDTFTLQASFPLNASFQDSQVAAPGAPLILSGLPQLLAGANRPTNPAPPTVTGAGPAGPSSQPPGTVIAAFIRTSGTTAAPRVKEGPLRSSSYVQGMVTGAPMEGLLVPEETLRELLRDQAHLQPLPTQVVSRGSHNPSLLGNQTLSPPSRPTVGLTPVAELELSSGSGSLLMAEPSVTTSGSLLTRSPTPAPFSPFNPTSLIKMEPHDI
Another assay addresses T3, ELK4 (Homo sapiens, UniProt P28324-2 1-405).
T3 sequence: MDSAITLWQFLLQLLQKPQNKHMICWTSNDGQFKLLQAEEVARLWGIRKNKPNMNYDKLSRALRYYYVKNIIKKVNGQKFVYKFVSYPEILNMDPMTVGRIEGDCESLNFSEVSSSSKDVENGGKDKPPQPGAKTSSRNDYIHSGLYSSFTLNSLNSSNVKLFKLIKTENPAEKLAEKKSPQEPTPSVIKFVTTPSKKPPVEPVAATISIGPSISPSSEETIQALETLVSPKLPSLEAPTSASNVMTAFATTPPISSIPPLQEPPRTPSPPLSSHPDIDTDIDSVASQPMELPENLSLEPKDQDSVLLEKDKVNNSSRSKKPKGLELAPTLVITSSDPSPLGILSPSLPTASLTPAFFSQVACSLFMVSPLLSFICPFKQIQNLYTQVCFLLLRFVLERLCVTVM
The following applies: protein: recombinant; tags: N-terminal GST; dsDNA, one strand shown. The gist of the method:
as §1

A further assay deals with T4, ETV2 (Homo sapiens, UniProt O00321 1-342).
T4 sequence: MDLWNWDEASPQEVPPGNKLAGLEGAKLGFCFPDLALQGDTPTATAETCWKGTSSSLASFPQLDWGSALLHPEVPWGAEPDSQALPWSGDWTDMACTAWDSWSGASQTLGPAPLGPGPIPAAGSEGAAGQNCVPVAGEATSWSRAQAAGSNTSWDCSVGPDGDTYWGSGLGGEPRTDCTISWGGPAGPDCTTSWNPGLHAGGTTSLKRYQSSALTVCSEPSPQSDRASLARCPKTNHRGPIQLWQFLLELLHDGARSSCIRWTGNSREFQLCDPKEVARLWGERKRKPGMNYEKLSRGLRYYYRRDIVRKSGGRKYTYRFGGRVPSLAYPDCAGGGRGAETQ
The following applies: protein: recombinant; tags: N-terminal GST; dsDNA, one strand shown. The gist of the method:
as §1

Another assay deals with T5, ELF3 (Homo sapiens, UniProt P78545 1-371).
T5 sequence: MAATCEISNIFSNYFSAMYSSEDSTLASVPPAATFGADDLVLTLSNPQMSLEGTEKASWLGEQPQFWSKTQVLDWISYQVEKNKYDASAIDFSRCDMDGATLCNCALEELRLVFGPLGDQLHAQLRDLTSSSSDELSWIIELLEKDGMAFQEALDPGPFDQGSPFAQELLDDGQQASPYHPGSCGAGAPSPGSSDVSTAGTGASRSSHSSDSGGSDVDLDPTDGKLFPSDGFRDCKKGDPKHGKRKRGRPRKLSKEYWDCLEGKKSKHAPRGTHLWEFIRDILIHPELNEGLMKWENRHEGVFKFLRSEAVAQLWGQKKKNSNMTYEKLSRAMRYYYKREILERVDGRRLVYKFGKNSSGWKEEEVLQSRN
The following applies: protein: recombinant; tags: N-terminal GST; dsDNA, one strand shown. The method in brief:
as §1

In another assay the target is CRX (Homo sapiens, UniProt O43186 1-299). The following applies: protein: recombinant; tags: N-terminal GST; dsDNA, one strand shown. The gist of the method: as §1
CRX, sequence (O43186 whole entry): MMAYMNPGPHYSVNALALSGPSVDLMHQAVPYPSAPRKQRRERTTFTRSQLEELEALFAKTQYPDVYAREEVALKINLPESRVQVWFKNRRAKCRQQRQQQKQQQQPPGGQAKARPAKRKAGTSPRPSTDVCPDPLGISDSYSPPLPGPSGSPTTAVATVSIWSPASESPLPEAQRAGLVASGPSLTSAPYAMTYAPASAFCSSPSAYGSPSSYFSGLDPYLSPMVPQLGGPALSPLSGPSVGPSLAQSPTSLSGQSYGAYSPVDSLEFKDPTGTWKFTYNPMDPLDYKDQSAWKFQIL
Another assay deals with ETV1 (Homo sapiens, UniProt P50549 1-477). The following applies: protein: recombinant; tags: N-terminal GST; dsDNA, one strand shown. The gist of the method:
as §1

ETV5, sequence (P41161 whole entry): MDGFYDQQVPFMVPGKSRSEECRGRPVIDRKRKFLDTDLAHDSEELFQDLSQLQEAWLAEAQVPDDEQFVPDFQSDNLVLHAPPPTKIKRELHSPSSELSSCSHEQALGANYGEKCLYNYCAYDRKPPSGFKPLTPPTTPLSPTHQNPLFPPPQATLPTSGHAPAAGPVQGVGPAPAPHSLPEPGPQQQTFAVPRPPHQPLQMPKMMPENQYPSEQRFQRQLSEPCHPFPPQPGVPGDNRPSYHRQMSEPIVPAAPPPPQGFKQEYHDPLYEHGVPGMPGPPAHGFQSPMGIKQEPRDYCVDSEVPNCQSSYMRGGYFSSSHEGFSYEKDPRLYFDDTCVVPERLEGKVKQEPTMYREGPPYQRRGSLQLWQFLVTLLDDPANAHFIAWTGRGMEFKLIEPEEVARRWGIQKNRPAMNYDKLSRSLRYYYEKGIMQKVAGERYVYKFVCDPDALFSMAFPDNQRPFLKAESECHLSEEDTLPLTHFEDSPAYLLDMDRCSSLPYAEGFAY
ETV1, sequence (P50549 whole entry): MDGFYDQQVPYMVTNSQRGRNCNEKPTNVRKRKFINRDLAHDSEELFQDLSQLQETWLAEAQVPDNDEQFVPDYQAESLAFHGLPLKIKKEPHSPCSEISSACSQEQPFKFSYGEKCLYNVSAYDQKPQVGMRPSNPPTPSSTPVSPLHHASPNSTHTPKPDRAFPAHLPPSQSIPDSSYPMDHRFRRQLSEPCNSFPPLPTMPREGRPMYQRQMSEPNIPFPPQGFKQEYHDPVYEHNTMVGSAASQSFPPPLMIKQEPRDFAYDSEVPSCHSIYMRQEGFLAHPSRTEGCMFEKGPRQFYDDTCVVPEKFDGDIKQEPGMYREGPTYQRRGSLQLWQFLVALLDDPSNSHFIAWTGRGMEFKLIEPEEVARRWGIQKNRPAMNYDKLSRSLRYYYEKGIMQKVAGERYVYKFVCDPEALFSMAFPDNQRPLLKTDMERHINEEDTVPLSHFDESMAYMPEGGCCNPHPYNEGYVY

Regarding ACCTGC, the binding signal was 1.5 fold enrichment (6-mer frequency, TF over GST control) with FEV; 1.53 fold enrichment (6-mer frequency, TF over GST control) with ETV5; 1.27 fold enrichment (6-mer frequency, TF over GST control) with HSF1; 1.22 fold enrichment (6-mer frequency, TF over GST control) in the assay with SPIC; 1.47 fold enrichment (6-mer frequency, TF over GST control) in the assay with ELF4; 1.59 fold enrichment (6-mer frequency, TF over GST control) with ELK4. Also, the binding signal is 1.39 fold enrichment (6-mer frequency, TF over GST control) with ETV2; 1.65 fold enrichment (6-mer frequency, TF over GST control) with ELF3; 1.22 fold enrichment (6-mer frequency, TF over GST control) with CRX; 1.57 fold enrichment (6-mer frequency, TF over GST control) with ETV1.

For the sequence TCTTAA, the binding signal was 1.24 fold enrichment (6-mer frequency, TF over GST control) in the assay with FEV; 1.2 fold enrichment (6-mer frequency, TF over GST control) with ETV5; 1.88 fold enrichment (6-mer frequency, TF over GST control) with HSF1; 1.2 fold enrichment (6-mer frequency, TF over GST control) with SPIC; 1.19 fold enrichment (6-mer frequency, TF over GST control) in the assay with ELF4; 1.18 fold enrichment (6-mer frequency, TF over GST control) in the assay with ELK4. Further, the binding signal is 1.25 fold enrichment (6-mer frequency, TF over GST control) with ETV2; 1.24 fold enrichment (6-mer frequency, TF over GST control) with ELF3; 2.69 fold enrichment (6-mer frequency, TF over GST control) in the assay with CRX; 1.12 fold enrichment (6-mer frequency, TF over GST control) in the assay with ETV1.

As for CTTAAA, the binding signal in the assay with FEV was 1.21 fold enrichment (6-mer frequency, TF over GST control); in the assay with ETV5, 1.21 fold enrichment (6-mer frequency, TF over GST control); with HSF1, 1.65 fold enrichment (6-mer frequency, TF over GST control); with SPIC, 1.21 fold enrichment (6-mer frequency, TF over GST control); in the assay with ELF4 it was 1.12 fold enrichment (6-mer frequency, TF over GST control); in the assay with ELK4, 1.11 fold enrichment (6-mer frequency, TF over GST control). The binding signal with ETV2 is 1.1 fold enrichment (6-mer frequency, TF over GST control); in the assay with ELF3, 1.2 fold enrichment (6-mer frequency, TF over GST control); with CRX, 2.38 fold enrichment (6-mer frequency, TF over GST control); with ETV1, 1.25 fold enrichment (6-mer frequency, TF over GST control).

Consider ATGTTC, for which the binding signal with FEV is 1.15 fold enrichment (6-mer frequency, TF over GST control); with ETV5 it was 1.16 fold enrichment (6-mer frequency, TF over GST control); in the assay with HSF1, 2.33 fold enrichment (6-mer frequency, TF over GST control); with SPIC it was 1.32 fold enrichment (6-mer frequency, TF over GST control); in the assay with ELF4 it was 1.22 fold enrichment (6-mer frequency, TF over GST control); with ELK4, 1.2 fold enrichment (6-mer frequency, TF over GST control). Further, the binding signal is 1.14 fold enrichment (6-mer frequency, TF over GST control) with ETV2; 1.15 fold enrichment (6-mer frequency, TF over GST control) with ELF3; 1.22 fold enrichment (6-mer frequency, TF over GST control) in the assay with CRX; 1.3 fold enrichment (6-mer frequency, TF over GST control) with ETV1.

On to AAATCT, for which the binding signal was 1.29 fold enrichment (6-mer frequency, TF over GST control) in the assay with FEV; 1.31 fold enrichment (6-mer frequency, TF over GST control) with ETV5; 1.75 fold enrichment (6-mer frequency, TF over GST control) with HSF1; 1.39 fold enrichment (6-mer frequency, TF over GST control) in the assay with SPIC; 1.34 fold enrichment (6-mer frequency, TF over GST control) with ELF4; 1.25 fold enrichment (6-mer frequency, TF over GST control) with ELK4. For the same sequence, the binding signal is 1.24 fold enrichment (6-mer frequency, TF over GST control) with ETV2; 1.25 fold enrichment (6-mer frequency, TF over GST control) in the assay with ELF3; 2.03 fold enrichment (6-mer frequency, TF over GST control) with CRX; 1.35 fold enrichment (6-mer frequency, TF over GST control) in the assay with ETV1.

Take CTCCCG: the binding signal with FEV was 1.61 fold enrichment (6-mer frequency, TF over GST control); with ETV5, 1.59 fold enrichment (6-mer frequency, TF over GST control); with HSF1, 1.5 fold enrichment (6-mer frequency, TF over GST control); with SPIC, 1.77 fold enrichment (6-mer frequency, TF over GST control); in the assay with ELF4 it was 1.68 fold enrichment (6-mer frequency, TF over GST control); with ELK4, 1.46 fold enrichment (6-mer frequency, TF over GST control). Also, the binding signal with ETV2 is 1.25 fold enrichment (6-mer frequency, TF over GST control); with ELF3, 1.69 fold enrichment (6-mer frequency, TF over GST control); in the assay with CRX it was 1.27 fold enrichment (6-mer frequency, TF over GST control); with ETV1, 1.5 fold enrichment (6-mer frequency, TF over GST control).

Regarding TGTTCC, the binding signal in the assay with FEV was 1.69 fold enrichment (6-mer frequency, TF over GST control); with ETV5, 1.71 fold enrichment (6-mer frequency, TF over GST control); with HSF1, 1.85 fold enrichment (6-mer frequency, TF over GST control); with SPIC it was 2 fold enrichment (6-mer frequency, TF over GST control); with ELF4, 1.64 fold enrichment (6-mer frequency, TF over GST control); in the assay with ELK4, 1.49 fold enrichment (6-mer frequency, TF over GST control). The binding signal with ETV2 was 1.78 fold enrichment (6-mer frequency, TF over GST control); in the assay with ELF3, 1.6 fold enrichment (6-mer frequency, TF over GST control); with CRX, 1.21 fold enrichment (6-mer frequency, TF over GST control); with ETV1, 1.86 fold enrichment (6-mer frequency, TF over GST control).

Values taken from paper PMC7862700, “An all-to-all approach to the identification of sequence-specific readers for epigenetic DNA modifications on cytosine”.
